This is an account of results in PubChem BioAssay (NCATS).

Experiment [1] is described as follows: qHTS for differential inhibitors of proliferation of Plasmodium falciparum line 7G8 (AID 1815).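 Note: potency is the fitted concentration of half-maximal effect; parasite growth measured after three days of incubation.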 The conditions noted are these: Plasmodium falciparum 7G8 proliferation inhibition; series mostly up to 28.7 µM. On the technique in general: qHTS replaces the single test concentration by a dilution series.
Experiment [2] in a line: qHTS for differential inhibitors of proliferation of Plasmodium falciparum line GB4 (AID 1816).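 Note: potency is the fitted concentration of half-maximal effect; parasite growth measured after 72 h incubation.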 The conditions noted are these: Potency: Plasmodium falciparum GB4 proliferation inhibition; series mostly up to 28.7 µM.
A short description of experiment [3]: qHTS for differential inhibitors of proliferation of Plasmodium falciparum line 3D7 (AID 1876). Note: potency is the fitted concentration of half-maximal effect. The conditions noted are these: P. falciparum 3D7 proliferation inhibition; series mostly up to 28.7 µM.
The nature of experiment [4]: qHTS for differential inhibitors of proliferation of Plasmodium falciparum line D10 (AID 1877).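 Note: potency is the fitted concentration of half-maximal effect; parasites grown with compound for 72 h before DNA staining.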 The settings on record: series mostly up to 28.7 µM.
Experiment [5] can be described thus: qHTS for differential inhibitors of proliferation of Plasmodium falciparum line Dd2 (AID 1882). Note: potency is the fitted concentration of half-maximal effect; nearly all actives have a fitted effect of over 65% in size. The settings on record: Potency: Plasmodium falciparum Dd2 proliferation inhibition; series mostly up to 28.7 µM. The essentials:
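SYBR Green DNA fluorescence (ex 485, em 535 nm) after overnight lysis quantifies parasite growth; compound exposure lasted 72 h at 37 C on infected red cells at 2.5% hematocrit, 0.3% parasitemia (final). Artemisinin 0.29 uM and vehicle wells define normalization.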

Experiment [6] in a line: qHTS for differential inhibitors of proliferation of Plasmodium falciparum line W2 (AID 1883).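 Note: potency is the fitted concentration of half-maximal effect; parasites grown with compound for 72 h before lysis and staining.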 The settings on record: Potency: Plasmodium falciparum W2 proliferation inhibition; series mostly up to 28.7 µM.
The nature of experiment [7]: qHTS for differential inhibitors of proliferation of Plasmodium falciparum line HB3 (AID 1886).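 Note: potency is the fitted concentration of half-maximal effect; parasites grown with compound for 72 h before SYBR Green readout.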 The conditions noted are these: Potency: Plasmodium falciparum HB3 proliferation inhibition; series mostly up to 28.7 µM.
The nature of experiment [8]: Cell Viability - Jurkat (AID 426;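 active = dose-dependent loss of cell ATP signal giving a full or clear fitted curve, ranked by lower potency value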;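 note: potency is the fitted concentration of half-maximal effect; cells exposed to compound for 40 hours at 37 °C before ATP read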). The conditions noted are these: qHTS. The essentials: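 Cytotoxicity taken as drop in cellular ATP (CellTiter-Glo luminescence, 20 min room temperature) after 40 hr, 37C treatment of 5000 Jurkat Clone E6-1 cells per well; concentration-response fitted with Hill equation for AC50.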
Experiment [9] has as its target Bile acid receptor (Homo sapiens) (UniProt Q96RI1). Put plainly: qHTS assay for small molecule antagonists of farnesoid X receptor signaling (AID 588526; calls by dose curve). The conditions noted are these: HEK293T FXR-UAS-bla, beta-lactamase ratio, antagonist mode; series mostly up to 76.7 µM. The essentials: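 Antagonist mode: titrated compounds tested against chenodeoxycholic acid stimulation (normalized to 50 uM CDCA and DMSO) in GeneBLAzer HEK293T cells for 16 h. Beta-lactamase read by CCF4 fluorescence; IC50 from Hill fits.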

The target in experiment [10] is Peroxisome proliferator-activated receptor gamma (Homo sapiens) (UniProt P37231). In words: qHTS assay for small molecule agonists of peroxisome proliferator-activated receptor gamma signaling (AID 588536; active = well fitted curve in the direction sought with a large enough effect in the signal ratio, with a control signal flat, not every such curve was filed as active; the % refers to the signal ratio). The conditions noted are these: HEK293 PPARg-UAS-bla, beta-lactamase ratio, 16 h, percent of rosiglitazone response, DMSO as zero; series mostly up to 76.7 µM. Summed up:
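Using GeneBLAzer HEK293 cells, response was quantified by CCF4 fluorescence and normalized between basal DMSO (0%) and rosiglitazone 2 uM (100%); curves yielded half-maximal stimulation concentration and efficacy.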

Experiment [11] in a line: qHTS assay for small molecule disruptors of the mitochondrial membrane potential - 1 hr assay (AID 651754; calls by dose curve; note: nearly all actives have a fitted effect of over 35% in size). The settings on record: series mostly up to 92.2 µM. Summed up:
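Mitochondrial potential in living HepG2 cells after 1 hr compound treatment at 37C was read with Mito-MPS dye added for a further 30 min. Red aggregate and green monomer fluorescence were measured; loss of potential leaves dye as cytoplasmic monomers.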

Experiment [12] can be described thus: Cell Viability - Mesenchymal (AID 546).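 Note: cells exposed to compound for 40 hours before reading.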 The settings on record: mesenchymal cells viability, qHTS; series mostly up to 91.7 µM. Summed up: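 Human renal mesenchymal cells (glomerulus-derived), 1000 cells/well, 5 hr 37 °C pre-incubation; compound 40 hr, 37 °C; CellTiter-Glo, 20 min RT; luminescence; AC50 via Hill equation.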
Experiment [13] concerns the target DNA dC->dU-editing enzyme APOBEC-3G (Homo sapiens) (UniProt Q9HC16). In words: qHTS for inhibitors of Vif-A3G interactions: Validation (AID 588379). The settings on record: Vif-A3G protein interaction assay; series mostly up to 46.1 µM. The essentials:
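Yellow fluorescence (Ex 488, Em 500-530) of Vif-coexpressing HeLa A3G-eYFP cells, scanned by Acumen cytometer, reports blocked A3G degradation. Cells plated at 700/well overnight at 37 deg C before compound addition, then a further overnight compound incubation at 37 deg C.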

Experiment [14] addresses Rap guanine nucleotide exchange factor 3 (Homo sapiens) (UniProt O95398). Put plainly: Confirmatory qHTS for agonist of cAMP-regulated guanine nucleotide exchange factor 3 (EPAC1) (AID 1645881).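 Note: EPAC1 catalysed release of BODIPY-GDP from Rap1B seen as fluorescence loss; nearly all actives have a fitted effect of over 75% in size.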 The settings on record: EPAC1 Rap1B BODIPY-GDP exchange fluorescence; series mostly up to 154 µM.
Experiment [15] has as its target Rap guanine nucleotide exchange factor 4 (Homo sapiens) (UniProt Q8WZA2). Put plainly: Confirmatory qHTS for agonist of cAMP-regulated guanine nucleotide exchange factor 4 (EPAC2) (AID 1645884).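 Note: nucleotide exchange releases bodipy-GDP from Rap1 and this lowers its fluorescence; nearly all actives have a fitted effect of over 65% in size.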 The settings on record: EPAC2 GEF activity, Rap1B-BODIPY-GDP fluorescence; series mostly up to 154 µM.
Experiment [16] in a line: Cell Viability - LYMP2-010 (AID 981).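 Note: cells exposed to compound for 24 hours at 37 °C; nearly all actives have a fitted effect of over 55% in size.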 Note: potency is the fitted concentration of half-maximal effect. The conditions noted are these: LYMP2-010 lymphoblastoid cell viability, qHTS; series mostly up to 92.2 µM. Summed up: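 CellTiter-Glo ATP luminescence measured cytotoxicity after 24 h compound exposure at 37 C. LYMP2-010 cells were seeded at 2500/well, with tetraoctylammonium bromide as control; concentration-response curves gave AC50 values by the Hill equation.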

Experiment [17] concerns the target Cytochrome P450 2C9 (Homo sapiens) (UniProt P11712). In words: qHTS Assay for Inhibitors and Substrates of Cytochrome P450 2C9 (AID 883). Note: nearly all actives have a fitted effect of over 60% in size. Note: potency is the fitted concentration of half-maximal effect. The conditions noted are these: recombinant CYP2C9, luciferin-H luminescence, 60 min; series mostly up to 57.1 µM. Summed up:
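10nM CYP2C9 + 100uM Luciferin-H (=KM), 25mM KPO4; cpd 10 min 37C; NADPH regen, 60 min 37C; stop/detect with P450 Glo-Buffer 20 min; luminescence. Norm. to 57uM sulphaphenazole as full inhibition.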

For experiment [18], the target named is Muscarinic acetylcholine receptor M1 (Rattus norvegicus) (UniProt P08482). In words: qHTS Assay for Antagonists of Acetylcholine Muscarinic M1 Receptor: Measurement of IP-One Response (AID 944). Note: nearly all actives have a fitted effect of over 75% in size. The settings on record: CHO-M1 cells, IP-One HTRF, antagonist mode; series mostly up to 46.1 µM. Summed up:
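IP1 accumulation measured via TR-FRET between d2-IP1 and Eu-cryptate anti-IP1 antibody after carbachol (200 nM, EC80) stimulation for 30 min; rat M1-transfected CHO cells received compound 10 min before agonist.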

For experiment [19], the target named is ATP-dependent 6-phosphofructokinase (Trypanosoma brucei brucei) (UniProt O15648). In words: qHTS Assay to Find Inhibitors of T. brucei phosphofructokinase: hit validation (AID 492961). The conditions noted are these: T. brucei PFK, ADP-Glo luminescence; series mostly up to 51.4 µM. The essentials:
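Luminescence from ADP-Glo reports ADP generated as T. brucei PFK (1.25 nM) phosphorylates 0.5 mM fructose-6-phosphate using 0.1 mM ATP. Reactions ran 45 min at room temperature, pH 8.0.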

Unmarked numbers belong to inactive results. Inconclusive results are not listed. Where a call stands in place of a potency, no number is given. Activity calls are given as the source filed them. Unless noted, calls come from the whole dose curve; as a rule, active = well fitted curve in the direction sought with a large enough effect; inconclusive = small, poorly fitted or top-dose-only effect, or another doubt; inactive = no such curve, though single readings can be large; an effect the other way counts as inactive or inconclusive.

Sequence of Muscarinic acetylcholine receptor M1 (Rattus norvegicus) (P08482 whole entry, looked up): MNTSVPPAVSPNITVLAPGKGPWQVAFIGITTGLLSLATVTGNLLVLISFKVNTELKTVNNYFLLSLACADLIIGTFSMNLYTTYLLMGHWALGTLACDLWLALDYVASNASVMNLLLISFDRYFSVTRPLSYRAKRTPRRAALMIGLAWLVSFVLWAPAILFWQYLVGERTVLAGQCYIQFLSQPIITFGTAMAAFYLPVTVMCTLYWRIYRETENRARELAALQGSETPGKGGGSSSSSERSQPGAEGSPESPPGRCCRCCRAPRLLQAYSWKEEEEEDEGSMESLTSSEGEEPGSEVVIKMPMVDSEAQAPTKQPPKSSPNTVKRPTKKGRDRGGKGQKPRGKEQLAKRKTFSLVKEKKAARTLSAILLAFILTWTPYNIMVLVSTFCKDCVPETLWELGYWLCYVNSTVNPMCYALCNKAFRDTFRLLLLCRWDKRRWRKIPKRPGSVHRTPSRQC
Sequence of ATP-dependent 6-phosphofructokinase (Trypanosoma brucei brucei) (O15648 whole entry, looked up): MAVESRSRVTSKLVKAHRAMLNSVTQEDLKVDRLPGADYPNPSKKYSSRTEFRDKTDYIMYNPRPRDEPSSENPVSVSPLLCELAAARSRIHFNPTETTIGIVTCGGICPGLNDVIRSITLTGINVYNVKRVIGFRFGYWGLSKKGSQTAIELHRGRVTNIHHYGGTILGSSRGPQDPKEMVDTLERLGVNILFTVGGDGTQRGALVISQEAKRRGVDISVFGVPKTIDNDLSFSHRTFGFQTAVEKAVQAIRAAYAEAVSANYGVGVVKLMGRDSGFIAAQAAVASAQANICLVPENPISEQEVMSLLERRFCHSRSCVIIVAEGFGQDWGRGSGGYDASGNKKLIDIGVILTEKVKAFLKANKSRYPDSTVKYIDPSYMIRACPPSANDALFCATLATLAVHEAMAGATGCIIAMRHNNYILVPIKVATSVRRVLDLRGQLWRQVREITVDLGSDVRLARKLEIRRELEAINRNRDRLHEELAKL
Sequence of Cytochrome P450 2C9 (Homo sapiens) (P11712 whole entry, looked up): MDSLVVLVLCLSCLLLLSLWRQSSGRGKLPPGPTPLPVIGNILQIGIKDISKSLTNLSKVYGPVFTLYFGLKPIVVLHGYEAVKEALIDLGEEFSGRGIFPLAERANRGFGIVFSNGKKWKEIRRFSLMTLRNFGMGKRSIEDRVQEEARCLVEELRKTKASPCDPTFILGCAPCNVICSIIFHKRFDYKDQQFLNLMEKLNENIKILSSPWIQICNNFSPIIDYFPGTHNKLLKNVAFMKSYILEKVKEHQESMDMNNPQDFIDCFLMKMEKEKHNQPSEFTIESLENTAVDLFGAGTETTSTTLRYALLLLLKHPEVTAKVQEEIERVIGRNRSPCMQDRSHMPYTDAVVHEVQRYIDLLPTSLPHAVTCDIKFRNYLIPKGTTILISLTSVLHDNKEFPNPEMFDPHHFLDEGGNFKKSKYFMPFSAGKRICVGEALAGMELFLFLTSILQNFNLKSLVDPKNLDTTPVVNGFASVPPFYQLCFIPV
Sequence of Peroxisome proliferator-activated receptor gamma (Homo sapiens) (P37231 whole entry, looked up): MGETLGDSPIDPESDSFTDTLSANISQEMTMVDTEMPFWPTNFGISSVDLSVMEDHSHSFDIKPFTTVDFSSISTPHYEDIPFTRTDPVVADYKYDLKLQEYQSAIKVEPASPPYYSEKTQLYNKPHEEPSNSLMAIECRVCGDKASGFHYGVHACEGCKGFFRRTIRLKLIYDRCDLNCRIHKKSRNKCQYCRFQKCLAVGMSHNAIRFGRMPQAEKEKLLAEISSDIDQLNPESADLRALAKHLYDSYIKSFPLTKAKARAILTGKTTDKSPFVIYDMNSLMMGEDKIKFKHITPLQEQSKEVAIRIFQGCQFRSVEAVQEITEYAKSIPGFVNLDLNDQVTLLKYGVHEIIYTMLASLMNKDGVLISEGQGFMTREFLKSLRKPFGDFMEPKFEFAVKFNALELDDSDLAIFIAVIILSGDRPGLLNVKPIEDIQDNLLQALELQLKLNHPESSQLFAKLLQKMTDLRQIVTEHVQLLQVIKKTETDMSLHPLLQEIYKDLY
Sequence of Bile acid receptor (Homo sapiens) (Q96RI1 whole entry, looked up): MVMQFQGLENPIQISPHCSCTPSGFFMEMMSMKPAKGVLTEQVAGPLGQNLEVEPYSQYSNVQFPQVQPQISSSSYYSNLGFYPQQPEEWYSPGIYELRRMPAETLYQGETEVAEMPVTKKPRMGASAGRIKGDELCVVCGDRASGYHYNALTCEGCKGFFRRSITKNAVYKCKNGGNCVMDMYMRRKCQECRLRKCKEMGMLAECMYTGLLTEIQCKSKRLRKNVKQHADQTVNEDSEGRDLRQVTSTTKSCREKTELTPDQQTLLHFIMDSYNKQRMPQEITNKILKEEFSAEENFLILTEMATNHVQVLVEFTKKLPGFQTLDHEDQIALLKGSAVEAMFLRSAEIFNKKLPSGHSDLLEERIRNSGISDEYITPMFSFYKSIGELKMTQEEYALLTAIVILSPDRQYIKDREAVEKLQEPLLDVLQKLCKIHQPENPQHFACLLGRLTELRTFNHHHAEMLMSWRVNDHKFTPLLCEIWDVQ
Sequence of DNA dC->dU-editing enzyme APOBEC-3G (Homo sapiens) (Q9HC16 whole entry, looked up): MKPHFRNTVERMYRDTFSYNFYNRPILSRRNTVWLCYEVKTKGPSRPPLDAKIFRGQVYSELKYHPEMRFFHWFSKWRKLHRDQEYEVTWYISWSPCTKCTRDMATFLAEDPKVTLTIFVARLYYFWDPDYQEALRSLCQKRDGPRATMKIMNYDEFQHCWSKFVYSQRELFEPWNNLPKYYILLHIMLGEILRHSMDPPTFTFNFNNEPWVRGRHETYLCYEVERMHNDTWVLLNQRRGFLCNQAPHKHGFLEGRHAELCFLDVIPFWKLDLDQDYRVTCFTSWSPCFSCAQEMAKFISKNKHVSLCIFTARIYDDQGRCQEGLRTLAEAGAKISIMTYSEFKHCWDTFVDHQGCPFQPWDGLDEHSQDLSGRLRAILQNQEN
Sequence of Rap guanine nucleotide exchange factor 4 (Homo sapiens) (Q8WZA2 whole entry, looked up): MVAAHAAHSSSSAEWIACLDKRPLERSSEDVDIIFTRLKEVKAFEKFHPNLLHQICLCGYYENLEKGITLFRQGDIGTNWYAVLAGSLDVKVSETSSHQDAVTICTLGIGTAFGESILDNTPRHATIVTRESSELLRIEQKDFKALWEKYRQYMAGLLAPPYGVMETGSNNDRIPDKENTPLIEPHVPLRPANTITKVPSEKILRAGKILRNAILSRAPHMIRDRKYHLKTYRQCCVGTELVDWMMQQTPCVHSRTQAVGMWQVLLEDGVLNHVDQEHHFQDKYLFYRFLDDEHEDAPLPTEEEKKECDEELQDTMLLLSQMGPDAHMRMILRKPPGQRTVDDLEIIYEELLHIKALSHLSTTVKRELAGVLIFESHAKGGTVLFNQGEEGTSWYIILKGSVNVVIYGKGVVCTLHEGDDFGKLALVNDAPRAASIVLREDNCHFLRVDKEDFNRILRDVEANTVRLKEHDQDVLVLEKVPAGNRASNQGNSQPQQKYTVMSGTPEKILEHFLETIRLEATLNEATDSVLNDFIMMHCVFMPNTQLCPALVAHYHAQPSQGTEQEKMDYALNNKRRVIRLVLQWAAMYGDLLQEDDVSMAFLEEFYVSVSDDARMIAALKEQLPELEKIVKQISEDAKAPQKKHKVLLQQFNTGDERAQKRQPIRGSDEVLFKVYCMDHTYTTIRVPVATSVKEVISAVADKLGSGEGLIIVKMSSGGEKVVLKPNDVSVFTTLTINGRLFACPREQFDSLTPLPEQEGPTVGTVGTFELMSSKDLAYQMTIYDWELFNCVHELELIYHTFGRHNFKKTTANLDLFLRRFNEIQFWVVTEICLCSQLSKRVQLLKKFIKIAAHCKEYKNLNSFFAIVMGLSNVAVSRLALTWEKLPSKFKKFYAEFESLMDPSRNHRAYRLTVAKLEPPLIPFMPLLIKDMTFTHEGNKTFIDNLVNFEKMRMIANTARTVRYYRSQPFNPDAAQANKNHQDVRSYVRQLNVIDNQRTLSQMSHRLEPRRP
Sequence of Rap guanine nucleotide exchange factor 3 (Homo sapiens) (O95398 whole entry, looked up): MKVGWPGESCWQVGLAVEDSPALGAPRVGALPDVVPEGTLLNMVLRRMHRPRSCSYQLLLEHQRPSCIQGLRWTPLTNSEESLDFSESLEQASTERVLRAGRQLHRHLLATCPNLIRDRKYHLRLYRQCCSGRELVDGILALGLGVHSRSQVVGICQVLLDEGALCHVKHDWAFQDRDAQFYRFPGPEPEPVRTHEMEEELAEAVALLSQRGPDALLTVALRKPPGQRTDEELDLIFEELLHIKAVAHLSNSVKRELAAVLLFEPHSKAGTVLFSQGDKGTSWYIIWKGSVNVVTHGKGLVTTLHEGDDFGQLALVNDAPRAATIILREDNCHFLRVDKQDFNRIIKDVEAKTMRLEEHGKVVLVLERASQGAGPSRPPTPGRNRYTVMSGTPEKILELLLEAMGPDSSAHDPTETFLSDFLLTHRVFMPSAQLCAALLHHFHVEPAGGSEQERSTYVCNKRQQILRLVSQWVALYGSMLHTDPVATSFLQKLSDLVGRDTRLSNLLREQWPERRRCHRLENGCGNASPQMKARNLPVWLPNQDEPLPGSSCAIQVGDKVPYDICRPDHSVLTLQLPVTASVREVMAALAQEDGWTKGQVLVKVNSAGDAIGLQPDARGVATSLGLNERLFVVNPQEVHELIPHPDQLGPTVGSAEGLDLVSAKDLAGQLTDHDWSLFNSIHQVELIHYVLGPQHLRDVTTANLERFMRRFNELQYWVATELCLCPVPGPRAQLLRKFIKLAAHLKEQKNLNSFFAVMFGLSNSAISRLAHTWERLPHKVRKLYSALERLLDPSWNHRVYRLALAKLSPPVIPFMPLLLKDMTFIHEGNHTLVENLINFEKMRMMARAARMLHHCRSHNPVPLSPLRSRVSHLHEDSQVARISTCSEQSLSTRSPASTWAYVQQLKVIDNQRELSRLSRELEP

Regarding `CC(C)C[C@H]1C(=O)N2CCCC2[C@]2(O)O[C@](NC(=O)[C@@H]3C=C4c5cccc6[nH]c(Br)c(c56)C[C@H]4N(C)C3)(C(C)C)C(=O)N12` (stereo partly specified), the Potency in experiment [1] is 891 nM (active); in [2] it was 1780 nM (active); in [3], 2000 nM (active); in experiment [4] it was 2510 nM (active); in experiment [5], 2000 nM (active); in [6], 1260 nM (active). The Potency in experiment [7] was 1580 nM (active).

Regarding `CNC(=O)O/N=C/C(C)(C)SC`, in experiment [8], the Potency was above 92000 nM. Moreover, the result in experiment [9] and in experiment [10] was inactive. Also, the Potency entry in experiment [11] was “inactive”. For the compound `CCOCN(C(=O)CCl)c1c(C)cccc1CC`, the Potency in experiment [8] is 32000 nM (active). Further, the compound was called inactive in experiment [12]. In experiment [11], the Potency result is “inactive”.

Regarding `COc1cc2c(cc1O)CC1c3c(cc(O)c(OC)c3-2)CCN1C` (stereo unspecified), the call in experiment [13] was inactive. For the compound `COc1cc2c(cc1-c1cc3cc4ccoc4cc3oc1=O)OCO2`, the Potency entry in experiment [14] and in experiment [15] was “inactive” in each case.

Turning to `O=C(O)COc1ccc(Cl)cc1Cl`, the Potency in experiment [8] is above 92000 nM. The Potency entry in experiment [16] is “inactive”.

Take `ClC1=C(Cl)C2(Cl)C3C4CC(C5OC45)C3C1(Cl)C2(Cl)Cl` (stereo unspecified): the Potency in experiment [16] was 50100 nM (active). Further, the outcome in experiment [10] was inactive. As to `COc1ccc2c(c1O)-c1c(OC)c(OC)cc3c1[C@H](C2)N(C)CC3`, the Potency entry in [17] is “inactive”. The result in experiment [13] was inactive. Consider `CCNc1nc(Cl)nc(NC(C)C)n1`, for which, in experiment [12], the result was inactive. Take `COc1ccc(OC)c([C@H](O)[C@H](C)N)c1`: in [18], the Potency entry was “inactive”. For `COC(=O)NC(=S)Nc1ccccc1NC(=S)NC(=O)OC`, the result in experiment [12], in [9] and in [10] was inactive. For the same compound, the Potency result in experiment [16] and in [11] was “inactive” throughout.

In the case of `CS(=N)(=O)CC[C@@H](N)C(=O)O` (stereo partly specified), the Potency entry in [18] was “inactive”. On to `C#CCN(C)[C@@H](C)Cc1ccccc1`, for which the Potency entry in experiment [18] is “inactive”. Regarding `CCc1cccc(CC)c1N(COC)C(=O)CCl`, the Potency in experiment [8] is 54000 nM (active). Further, in experiment [9], the result was inactive. Also, the Potency result in experiment [11] is “inactive”. Take `CNC[C@H](O)c1ccc(O)cc1`: in [19], the Potency result is “inactive”. Regarding `COc1ccc2c(c1OC)C(=O)O[C@H]2[C@H]1c2cc3c(cc2CCN1C)OCO3`, the Potency in [17] was 3980 nM (active). The Potency entry in experiment [18] is “inactive”. Consider `ClC1=C(Cl)C2(Cl)C3C(Cl)C=CC3C1(Cl)C2(Cl)Cl` (stereo unspecified), for which the Potency entry in [11] was “inactive”. Consider `ClC1=C(Cl)C2(Cl)C3C4C=CC(C4)C3C1(Cl)C2(Cl)Cl` (stereo unspecified), for which the call in experiment [12] and in [10] was inactive. As for `C[C@@]12CC[C@H]3[C@@H](CC[C@@H]4C[C@H]5S[C@H]5C[C@]43C)[C@H]1CC[C@H]2O`, the Potency in experiment [17] is 5 nM (active). In experiment [19], the Potency result was “inactive”. With `NC[C@H](O)c1ccc(O)cc1`, in [18], the Potency entry is “inactive”. In the case of `c1ccc(N=Nc2ccccc2)cc1`, in experiment [12], the result was inactive. Consider `CC(C)c1c(CN(C)[C@@H](C)Cc2ccccc2)n(C)n(-c2ccccc2)c1=O`, for which the Potency in [17] was 7940 nM (active). Also, in experiment [19], the Potency result is “inactive”.

Consider `C[C@@]12CCC(=O)C=C1C=C[C@H]1[C@H]3CC[C@](O)(CCC(=O)O)[C@]3(C)CC[C@@H]12`, for which the Potency result in experiment [19] was “inactive”.

Turning to `CC(C)[C@@]1(NC(=O)[C@@H]2C[C@H]3c4cccc5[nH]cc(c45)C[C@@H]3N(C)C2)O[C@]2(O)[C@H]3CCCN3C(=O)[C@H](Cc3ccccc3)N2C1=O`, the Potency in [17] is 2510 nM (active). Take `NCC[C@H](O)C(=O)N[C@H]1C[C@@H](N)[C@@H](O[C@H]2O[C@@H](CN)[C@@H](O)[C@@H](O)[C@@H]2N)[C@@H](O[C@H]2O[C@@H](CO)[C@@H](O)[C@@H]2O)[C@@H]1O`: in experiment [19], the Potency result was “inactive”. Consider `COc1ccc(C[C@H]2c3cc(OC)c(OC)cc3CCN2C)cc1OC`, for which the Potency result in experiment [17] is “inactive”.
